Results reported in the supplement of paper PMC8975748.
Structures can show the parent of a compound that is named as a salt. ± gives the standard deviation of the averaged measurements.

Experiments:
[1] = system: Saccharomyces cerevisiae BY4741 SeMeCo community; assay: mean cell size (pixel area) (pixels); higher = larger cells; details: 10 µM; 24 h; SM minimal medium
Procedure, shortened: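 Drug was acoustically predosed into 384-well plates to a final 10 µM in SM medium, and each well received 70 µl of Saccharomyces cerevisiae BY4741 diluted to OD600 = 0.3 from an overnight preculture at OD600 = 1.0. This four-plasmid fluorescent community carries one fluorescent marker per plasmid, and each plasmid complements one auxotrophy. After 24 h, the cells were fixed with paraformaldehyde and imaged by automated confocal microscopy, and Harmony analysis yielded mean cell pixel area per well. Each value is averaged over 3 replicates. Same SeMeCo high-content imaging drug screen: Selleck FDA-approved drugs at 10 µM, 24 h in SM medium, 384-well plates, 3 replicates.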

[2] = system: Saccharomyces cerevisiae BY4741 SeMeCo community; assay: z-score of prototroph abundance vs DMSO median; higher = larger share of this subpopulation than in DMSO controls; details: 10 µM; 24 h; SM minimal medium; subpopulation (auxotrophy): Prototroph
Procedure, shortened: (§1)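 Automated confocal microscopy of paraformaldehyde-fixed cells was used to follow a Saccharomyces cerevisiae BY4741 community carrying four plasmids, each restoring one auxotrophy and encoding a distinct fluorescent protein. The community was pre-grown overnight to OD600 1.0, diluted to 0.3, and added at 70 µl to 384-well plates acoustically predosed with library drugs (10 µM final) for 24 h of growth in minimal SM medium. Single-auxotroph fluorescent strains set thresholds and autofluorescence correction, and each subpopulation's abundance was scored as a z-score against the vehicle-well median.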

[3] = system: Saccharomyces cerevisiae BY4741 SeMeCo community; assay: z-score of subpopulation abundance vs DMSO median, subpopulation auxotrophic for M; higher = larger share of this subpopulation than in DMSO controls; details: 10 µM; 24 h; SM minimal medium; subpopulation (auxotrophy): M
Procedure, shortened: as §1

[4] = system: Saccharomyces cerevisiae BY4741 SeMeCo community; assay: z-score of subpopulation abundance vs DMSO median, subpopulation auxotrophic for L; higher = larger share of this subpopulation than in DMSO controls; details: 10 µM; 24 h; SM minimal medium; subpopulation (auxotrophy): L
Procedure, shortened: as §1

[5] = system: Saccharomyces cerevisiae BY4741 SeMeCo community; assay: z-score of subpopulation abundance vs DMSO median, subpopulation auxotrophic for U; higher = larger share of this subpopulation than in DMSO controls; details: 10 µM; 24 h; SM minimal medium; subpopulation (auxotrophy): U
Procedure, shortened: as §1

[6] = system: Saccharomyces cerevisiae BY4741 SeMeCo community; assay: z-score of subpopulation abundance vs DMSO median, subpopulation auxotrophic for LU; higher = larger share of this subpopulation than in DMSO controls; details: 10 µM; 24 h; SM minimal medium; subpopulation (auxotrophy): LU
Procedure, shortened: as §1

[7] = system: Saccharomyces cerevisiae BY4741 SeMeCo community; assay: z-score of subpopulation abundance vs DMSO median, subpopulation auxotrophic for LM; higher = larger share of this subpopulation than in DMSO controls; details: 10 µM; 24 h; SM minimal medium; subpopulation (auxotrophy): LM
Procedure, shortened: as §1

[8] = system: Saccharomyces cerevisiae BY4741 SeMeCo community; assay: z-score of subpopulation abundance vs DMSO median, subpopulation auxotrophic for HM; higher = larger share of this subpopulation than in DMSO controls; details: 10 µM; 24 h; SM minimal medium; subpopulation (auxotrophy): HM
Procedure, shortened: as §1

[9] = system: Saccharomyces cerevisiae BY4741 SeMeCo community; assay: z-score of subpopulation abundance vs DMSO median, subpopulation auxotrophic for UM; higher = larger share of this subpopulation than in DMSO controls; details: 10 µM; 24 h; SM minimal medium; subpopulation (auxotrophy): UM
Procedure, shortened: as §1

[10] = system: Saccharomyces cerevisiae BY4741 SeMeCo community; assay: z-score of subpopulation abundance vs DMSO median, subpopulation auxotrophic for HL; higher = larger share of this subpopulation than in DMSO controls; details: 10 µM; 24 h; SM minimal medium; subpopulation (auxotrophy): HL
Procedure, shortened: as §1

[11] = system: Saccharomyces cerevisiae BY4741 SeMeCo community; assay: z-score of subpopulation abundance vs DMSO median, subpopulation auxotrophic for HLU; higher = larger share of this subpopulation than in DMSO controls; details: 10 µM; 24 h; SM minimal medium; subpopulation (auxotrophy): HLU
Procedure, shortened: as §1

[12] = system: Saccharomyces cerevisiae BY4741 SeMeCo community; assay: z-score of subpopulation abundance vs DMSO median, subpopulation auxotrophic for LUM; higher = larger share of this subpopulation than in DMSO controls; details: 10 µM; 24 h; SM minimal medium; subpopulation (auxotrophy): LUM
Procedure, shortened: as §1

[13] = system: Saccharomyces cerevisiae BY4741 SeMeCo community; assay: z-score of subpopulation abundance vs DMSO median, subpopulation auxotrophic for HLUM; higher = larger share of this subpopulation than in DMSO controls; details: 10 µM; 24 h; SM minimal medium; subpopulation (auxotrophy): HLUM
Procedure, shortened: as §1

[14] = system: Saccharomyces cerevisiae BY4741 SeMeCo community; assay: z-score of subpopulation abundance vs DMSO median, subpopulation auxotrophic for H; higher = larger share of this subpopulation than in DMSO controls; details: 10 µM; 24 h; SM minimal medium; subpopulation (auxotrophy): H
Procedure, shortened: as §1

[15] = system: Saccharomyces cerevisiae BY4741 SeMeCo community; assay: z-score of subpopulation abundance vs DMSO median, subpopulation auxotrophic for HU; higher = larger share of this subpopulation than in DMSO controls; details: 10 µM; 24 h; SM minimal medium; subpopulation (auxotrophy): HU
Procedure, shortened: as §1

[16] = system: Saccharomyces cerevisiae BY4741 SeMeCo community; assay: z-score of subpopulation abundance vs DMSO median, subpopulation auxotrophic for HUM; higher = larger share of this subpopulation than in DMSO controls; details: 10 µM; 24 h; SM minimal medium; subpopulation (auxotrophy): HUM
Procedure, shortened: as §1

Row | Structure (SMILES) | mean cell size [1] | z-score of prototroph abundance [2] | z-score of subpopulation abundance [3] | z-score of subpopulation abundance [4] | z-score of subpopulation abundance [5] | z-score of subpopulation abundance [6] | z-score of subpopulation abundance [7] | z-score of subpopulation abundance [8] | z-score of subpopulation abundance [9] | z-score of subpopulation abundance [10] | z-score of subpopulation abundance [11] | z-score of subpopulation abundance [12] | z-score of subpopulation abundance [13] | z-score of subpopulation abundance [14] | z-score of subpopulation abundance [15] | z-score of subpopulation abundance [16]
1 | Cc1cc(O)c(C(=O)N[C@@H](C(=O)N[C@@H]2C(=O)N3C(C(=O)O)=C(CSc4nnnn4C)CS[C@H]23)c2ccc(O)cc2)cn1 [Cefpiramide sodium] | 12.3 ± 0.13 | -0.28 | 0.99 | -0.92 | 0.61 | -0.12 | -0.42 | 0.57 | 0.29 | 0.18 | 0.16 | -0.42 | -0.55 | – | – | –
2 | C[C@@H](O)[C@H]1C(=O)N2C(C(=O)O)=C(S[C@@H]3CN[C@H](CNS(N)(=O)=O)C3)[C@H](C)[C@H]12 [Doripenem Hydrate] | 12.38 ± 0.092 | 0.39 | -0.6 | 0.82 | 0.2 | 0.22 | – | -0.76 | -0.42 | -0.25 | -0.09 | -0.2 | -1.04 | -0.3 | -0.19 | -0.79
3 | O=C1CN(/N=C/c2ccc([N+](=O)[O-])o2)C(=O)N1 [Nitrofurantoin] | 12.47 ± 0.1 | 0.19 | 0.84 | -0.13 | -0.25 | -0.11 | – | – | 0.27 | 0.1 | -0.69 | -0.21 | -0.04 | -0.05 | -0.72 | -0.82
4 | Cc1c(-c2ccc(O)cc2)n(Cc2ccc(OCCN3CCCCCC3)cc2)c2ccc(O)cc12 [Bazedoxifene Acetate] | – | -0.23 | 0.99 | -0.2 | -0.25 | 0.06 | -0.35 | 0.8 | 0.36 | -0.12 | 0.21 | 0.65 | -0.3 | 0.29 | -1.12 | –
5 | CC(=O)Oc1ccc(C(=C2CCCCC2)c2ccc(OC(C)=O)cc2)cc1 [Cyclofenil] | 12.3 ± 0.17 | 0.79 | -1.19 | -0.27 | 0.16 | -0.48 | – | -0.93 | -0.03 | 0.25 | -0.23 | -0.06 | -0.2 | -0.22 | -0.3 | -0.46
6 | CCN1CCN(c2cc3c(cc2F)c(=O)c(C(=O)O)cn3C2CC2)CC1 [Enrofloxacin] | 12.04 ± 0.1 | 0.16 | 0.24 | -0.5 | 0.01 | -0.21 | 0.01 | – | 0 | – | -0.04 | -0.06 | -0.35 | -0.13 | 0.07 | 0.02
7 | CC1(C)S[C@@H]2[C@H](NC(=O)[C@H](N)c3ccc(O)cc3)C(=O)N2[C@H]1C(=O)O [Amoxicillin] | 12.6 ± 0.28 | -0.05 | 0.35 | -0.63 | 0.14 | 0.41 | – | 0.32 | 0.46 | – | 0.39 | 0.09 | 0.49 | – | 0.65 | –
8 | CN1CCOC(c2ccccc2)c2ccccc2C1 (stereo not drawn) [Nefopam HCl] | 12.1 ± 0.25 | 0.32 | 0.02 | -1.02 | 0.26 | 0.08 | – | -0.51 | 0.37 | – | -0.39 | -0.26 | -0.19 | -0.62 | 0.21 | -0.51
9 | COc1cccc2c1C(=O)c1c(O)c3c(c(O)c1C2=O)C[C@@](O)(C(C)=O)C[C@@H]3O[C@H]1C[C@H](N)[C@H](O)[C@H](C)O1 [Daunorubicin HCl] | 12.78 ± 0.043 | -0.6 | -4.78 | -1.28 | 4.14 | 3.27 | – | – | 0.35 | 0.73 | 4.11 | 1.18 | 5.15 | 0.44 | 4.21 | 1.29
10 | C#CCN[C@@H]1CCc2ccccc21 [Rasagiline Mesylate] | – | 0.23 | 0.65 | 1.22 | -0.4 | 0.5 | 0.42 | -0.43 | -0.05 | 0.37 | 0.21 | 0.19 | 0.44 | 0.22 | – | -0.47
11 | COc1cc(/C=C/C(=O)N2CCN(CC(=O)N3CCCC3)CC2)cc(OC)c1OC [Cinepazide maleate] | 12.6 ± 0.14 | -0.19 | 0 | -1.17 | 1.16 | 0.47 | – | -0.1 | 0.61 | -0.2 | 0.11 | -0.41 | -0.53 | -0.51 | 0.48 | -0.05
12 | CO/N=C(\C(=O)N[C@@H]1C(=O)N2C(C(=O)O)=CCS[C@H]12)c1csc(N)n1 [Ceftizoxime] | – | 0.78 | 0.26 | -0.19 | -0.63 | -0.12 | -0.02 | -0.82 | -0.98 | -0.85 | -1.12 | -0.44 | -0.49 | -0.86 | -0.76 | -1.23
13 | Cc1onc(-c2ccccc2)c1C(=O)N[C@@H]1C(=O)N2[C@@H]1SC(C)(C)[C@@H]2C(=O)O [Oxacillin sodium monohydrate] | 12.04 ± 0.12 | – | 0.02 | 0.52 | – | 0.83 | 0.23 | -0.14 | – | 0.94 | 0.2 | 0.47 | – | -0.05 | 0.32 | 0.65
14 | C[C@]12CCC(=O)C=C1[C@@H]1C[C@@H]1[C@H]1[C@@H]3[C@@H]4C[C@@H]4[C@@]4(CCC(=O)O4)[C@@]3(C)CC[C@@H]12 [Drospirenone] | – | -0.22 | 0.59 | -0.08 | -0.17 | 0.11 | 1.26 | 0.03 | -0.14 | 0.14 | 0.26 | – | -0.05 | -0.17 | 0.03 | –
15 | CCOC(=O)C1=C[C@@H](OC(CC)CC)[C@H](NC(C)=O)[C@@H](N)C1 [Oseltamivir Phosphate] | 12.42 ± 0.039 | – | -0.5 | 0.45 | -1.55 | -0.72 | 0.27 | -0.4 | -1.29 | 0.28 | -0.07 | -0.21 | 0.24 | 0.58 | -0.98 | –
